Compound activity from PubChem BioAssay.
Rows were chosen to be rich in hits. Some 11% of all compounds tested hit in one or more screens of this group.
VDR inhibitor = Inhibitors of the vitamin D receptor (VDR): qHTS; 0.93% of 400,000 active; Potency, µM, without a hit: max response, negative = inhibition, actives largely listed as inhibitors; VDR-SRC2-3 peptide fluorescence polarization, 2 h; Vitamin D3 receptor (Homo sapiens), P11473; note: % is set by controls: 0 for no effect and ±100 for the full control effect
Target sequence (P11473 whole entry, looked up): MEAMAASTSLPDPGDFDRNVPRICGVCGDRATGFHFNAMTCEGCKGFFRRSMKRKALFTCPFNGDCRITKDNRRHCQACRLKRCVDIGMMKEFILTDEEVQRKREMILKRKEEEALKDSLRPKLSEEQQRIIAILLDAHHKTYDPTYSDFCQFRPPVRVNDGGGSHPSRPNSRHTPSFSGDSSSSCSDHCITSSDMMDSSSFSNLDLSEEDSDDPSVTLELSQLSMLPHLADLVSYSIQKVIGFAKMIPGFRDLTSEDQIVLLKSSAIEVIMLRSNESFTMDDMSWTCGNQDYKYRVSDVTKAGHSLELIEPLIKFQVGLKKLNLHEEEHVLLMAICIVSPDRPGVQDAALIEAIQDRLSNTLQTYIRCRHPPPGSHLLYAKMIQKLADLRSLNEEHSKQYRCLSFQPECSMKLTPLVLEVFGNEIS
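Signal is fluorescence polarization, reporting how far test compounds block the interaction of VDR with the SRC2-3 coregulator peptide after a 2 h room-temperature incubation.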
PLK1 PBD inh = qHTS for Inhibitors of PLK1-PDB (polo-like kinase 1 - polo-box domain): Primary Screen. Serine/threonine-protein kinase PLK1 (Homo sapiens), P53350. Plk1 PBD binding of FITC phosphopeptide, fluorescence polarization. Potency, µM, inactives show max response, negative = inhibition, most hits filed as inhibitors. 2.8% of 360,000 active. AID 720504, 2013; note: series mostly up to about 57 µM; % is set by controls: 0 for no effect and ±100 for the full control effect; nearly all actives have a fitted effect of over 65% in size
G9a inh = qHTS Assay for Inhibitors of Histone Lysine Methyltransferase G9a | Histone-lysine N-methyltransferase EHMT2 (Homo sapiens), Q96KQ7 | G9a H3K9 monomethylation, AlphaScreen, 2 h | Potency, µM (top dose mostly 102 µM), inactives show top-dose activity, negative = inhibition, hits mostly inhibitors | 8.8% of 350,000 active; note: % is set by controls: 0 for no effect and ±100 for the full control effect; nearly all actives have a fitted effect of over 75% in size
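Readings reflect AlphaScreen signal from monomethyl-H3K9 antibody detection. HMT at 20 nM; substrate b-H3K9 500 nM; cofactor SAM 20 uM; 2 h RT reaction; compounds tested as titrations in qHTS with 15 min preincubation.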
JMJD2A Tudor = qHTS Assay for Inhibitors of JMJD2A-Tudor Domain; 4.4% of 390,000 active; Lysine-specific demethylase 4A (Homo sapiens), O75164; AID 504339, 2011; Potency, µM (series often up to 114 µM), without a hit: at the top dose activity change, negative = inhibition, usual class: inhibitors; AlphaScreen JMJD2A-Tudor / H3K4me3 peptide binding; note: % is set by controls: 0 for no effect and ±100 for the full control effect; nearly all actives have a fitted effect of over 50% in size
HP1b chromo inh = HTS for Inhibitors of HP1-beta Chromodomain Interactions with Methylated Histone Tails; AID 540317, 2011; 0.56% of 390,000 active; AlphaScreen HP1-beta / biotin-H3K9me3 peptide binding; Chromobox protein homolog 1 (Homo sapiens), P83916; Potency, µM (top dose mostly 114 µM), inactives show at the highest dose activity change, negative = inhibition, usual class: inhibitors; note: nearly all actives have a fitted effect of over 70% in size
Target sequence (P83916 whole entry, looked up): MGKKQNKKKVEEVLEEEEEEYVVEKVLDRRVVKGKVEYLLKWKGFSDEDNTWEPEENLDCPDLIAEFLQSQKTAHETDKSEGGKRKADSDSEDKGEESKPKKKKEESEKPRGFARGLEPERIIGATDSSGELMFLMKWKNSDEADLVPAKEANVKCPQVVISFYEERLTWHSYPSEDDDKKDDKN
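AlphaScreen: HP1-beta (50 nM) preformed 30 min with biotin-H3(1-18)K9me3 peptide (50 nM) in PBS pH 7.4, 0.01% Tween-20. Compound added for 30 min at RT, then streptavidin donor/nickel chelate acceptor beads (10 ug/mL) for 30 min.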
BAZ2B block = qHTS Assay for Inhibitors of BAZ2B | Bromodomain adjacent to zinc finger domain protein 2B (Homo sapiens), Q9UIF8 | AlphaScreen BAZ2B-H3K14Ac peptide displacement | Potency, µM (doses to about 114 µM), without a hit: at the highest dose activity change, negative = inhibition, actives largely listed as inhibitors | 4.4% of 360,000 active; note: % is set by controls: 0 for no effect and ±100 for the full control effect; nearly all actives have a fitted effect of over 60% in size
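AlphaScreen displacement of biotin-H3(5-23)K14Ac peptide (50 nM final) from BAZ2B (50 nM final) in PBS pH 7.4, 0.01% Tween-20; complex preformed 30 min RT, then compounds (top 110 uM) 30 min RT, beads 20 min dark.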
* hit, by the source's call; ? = inconclusive; . = no result shown; ! = not confirmed by another sample; [ ] = dose if it differs, or a comment. Calls come from the whole dose curve; as a rule, active = well fitted curve in the direction sought with a large enough effect; inconclusive = small, poorly fitted or top-dose-only effect, or another doubt; inactive = no such curve, though single readings can be large; an effect the other way counts as inactive or inconclusive. Potency is the fitted concentration of half-maximal effect.

SMILES	VDR inhibitor	PLK1 PBD inh	G9a inh	JMJD2A Tudor	HP1b chromo inh	BAZ2B block
Cc1noc(C)c1C(=O)N1CCC2(CCCN(CC(C)C)C2)CC1	9%	.	7%[12.7 µM]	.	.	.
C[C@H](NC[C@H](O)CP(=O)(O)CC1CCCCC1)c1ccc(Cl)c(Cl)c1	?	.	14%[59 µM]	.	.	.
Cn1cc2c([N+](=O)[O-])cc([N+](=O)[O-])cc2n1	.	.	79µM*	.	.	?
CCCC1=Nc2cc(C(=O)NCCc3ccc(OC)cc3OC)ccc2Sc2ccccc21	-21%	.	-46%[59 µM]	-27%	6%	79µM*
Cc1ccc(-n2c(O)c(/C=C3/C(c4ccccc4)=Nc4ccccc43)c(=O)[nH]c2=O)cc1	-24%	8.4µM*	35µM*	?	-31%	?
Oc1ccc2c3c1O[C@H]1c4oc5ccccc5c4C[C@@]4(O)C(C2)N(CC2CC2)CCC314 (some centres undefined)	-3%	.	?	.	.	.
CN(CC(=O)O)C(=O)[C@H](Cc1ccccc1)NC(=O)[C@@H](CCCN=C(N)N)NC(=O)[C@@H](N)Cc1ccc(O)cc1	1%	.	.	.	.	.
CC(C)(C)c1ccc(C(=O)NC(=S)Nn2cnnc2)cc1	-7%	?	32µM*	-17%	-5%	8%
CN1CN(c2ccccc2)C2(CCN(CCCSc3ccccc3NC(=O)/C=C/c3ccccc3)CC2)C1=O	10%	1%	.	40µM*	?	.
O=P1(Oc2ccccc2)CC=CC(COC(c2ccccc2)(c2ccccc2)c2ccccc2)O1 (centres undefined)	-16%	.	.	-30%	20%	.
Cc1cccc(CNCCc2c[nH]c3ccccc23)c1	11%	11%	.	?	13%	40µM*
CN1C(=O)C(=Cc2sc(=O)n(-c3ccccc3)c2N2CCCCC2)C(=O)N(C)C1=O	-20%	17%	50µM*	-18%	23%	?
Cc1n[nH]c(C)c1CCCCOc1ccc([N+](=O)[O-])cc1	-17%	0%	50µM*	-15%	18%	-20%
COC(=O)C1=Nc2ccccc2/C1=C\c1c(O)n(-c2cc(OC)ccc2OC)c(=O)[nH]c1=O	?	3.4µM*	?	-15%[57.1 µM]	?	79µM*
Clc1ccc(Sc2oc(/C=N/n3cnnc3)cc2Br)cc1	-15%	-9%	-2%	89µM*	9%	10%
CC=C(C)C(=O)O[C@H]1C(C)=C2[C@@H]3OC(=O)[C@@](C)(O)[C@@]3(O)[C@@H](OC(=O)CCC)C[C@](C)(OC(C)=O)[C@@H]2[C@@H]1OC(=O)CCCCCCC	17%	.	10%[59 µM]	.	.	.
COc1ccc(/C=C2/C(=O)NC(=O)N(c3ccc(C)c(C)c3)C2=O)cc1CN1C(=O)c2ccccc2C1=O	50µM*	4.2µM*	11µM*	50µM*	-11%	50µM*
C=CCn1c(C)c(C=C2C(=O)NC(=O)NC2=O)c2ccccc21	?	27µM*	50µM*	-30%	22%	-38%
CCCCC/C=C\C/C=C\C/C=C\C/C=C\CCCC(=O)OC(CO)CO	35µM*!	.	37%[59 µM]	.	.	.
COc1ccccc1OCC#CCN1CCCC(C)C1 (centres undefined)	-9%	-1%	.	11µM*	?	25µM*
CCOc1c(P(=S)(N(C)C)N(C)C)c(C)nn1-c1ccccc1	5%	-9%	?	14%	38%	3%
CS(=O)(=O)N1CCC2(CC1)CN(Cc1ccncc1)C2	-16%	.	4%[12.7 µM]	.	.	.
CCOC(=O)N(c1ccccc1)P1(=S)OCCO1	79µM*	12µM*	?	-23%	-21%	7%
C/C(CC(c1ccccc1)c1c(O)c2ccccc2oc1=O)=N\NC(N)=S (centres undefined)	-3%	-14%	?	1.3µM*	-20%	2%
Oc1ccc(Cl)cc1CN1CCN(Cc2ccccc2)CC1	-25%	-8%	?	-24%[57.1 µM]	72%	?
SMILES	VDR inhibitor	PLK1 PBD inh	G9a inh	JMJD2A Tudor	HP1b chromo inh	BAZ2B block
CCN1CCN(Cc2ccccc2C)CC1	-2%	-7%	3%[12.7 µM]	-19%	20%	6%
O=C(O[C@@H]1Cc2c(O)cc(O)cc2O[C@@H]1c1cc(O)c(O)c(O)c1)c1cc(O)c(O)c(O)c1	.	.	1.8µM*	.	.	8.9µM*
O=C1c2cccc3cc([N+](=O)[O-])cc(c23)C(=O)N1c1ccccc1O	14%	-4%	16%[12.7 µM]	-9%[11.4 µM]	23%	?
OC12C3C4CC5C6C4C1C6C(C53)N2CCc1cccc(F)c1 (centres undefined)	12%	.	.	.	.	.
CC1CCCCN1CC(=O)c1ccc2cc[nH]c2c1 (centres undefined)	10%	-12%	32µM*	-28%	15%	-10%
CCN1CCN(C(=O)Cc2ccc(C)cc2)CC1	-6%	-4%	7%	-6%	27%	-11%
C[N+]1(CCOS(=O)C23CC4CC(CC(C4)C2)C3)CCOCC1 (centres undefined)	3%	-5%	?	?	3%	-1%
CC[C@@]1(O)C(=O)OCc2c1cc1n(c2=O)-c2cc3ccccc3nc2C1	-2%	.	23%[59 µM]	.	.	.
O=C(CN1CCCCC1)c1ccc(OC(F)F)cc1	4%	-8%	?	-21%	40%	-29%
CNCC(N)C(=O)O (centres undefined)	-13%	.	.	.	.	.
O=C(O)c1c[nH]c2ccc(S(=O)(=O)N(CCCl)CCCl)cc12	10%	-4%	18µM*	-6%	28%	2%
CN1CCN(c2ccc(N)cc2)CC1	-5%	-1%	13µM*	?	-11%	?
COc1ccccc1C1Nc2ccccc2-n2c(-c3ccccc3)c3c(=O)n(C)c(=O)n(C)c3c21 (centres undefined)	19%	.	?	-26%	50%	-23%
COc1cc(CC(=O)OCC2=C[C@H]3[C@@H]4C(C)(C)[C@]4(OC(C)=O)[C@H](OC(=O)Cc4ccccc4)[C@@H](C)[C@]3(O)[C@@H]3C=C(C)C(=O)[C@@]3(O)C2)ccc1O	-10%	.	?	.	.	.
COc1ccc(/C=C2\C(=O)NC(=O)N(CCC3=CCCCC3)C2=O)c(OC)c1	?	1.7µM*	11µM*	-42%	18%	13%
